From the supplement of paper PMC4723716

Test system: Plasmodium falciparum NF54 gametocytes
Test: viability index relative to DMSO control (fraction); higher = less gametocyte killing
Conditions: 12.5 µM, incubation time: 72 h
Procedure, shortened: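 In 384-well plates, compound at 12.5 µM was incubated for 72 hr at 37°C under low oxygen with P. falciparum NF54 gametocytes of each stage (I–V) at 0.50% gametocytemia and 1.25% hematocrit in 40 µl of serum-containing medium. Staining used 5 µl of 5 µM MitoTracker Red CMXRos for 20 min, then 5 µl was moved into 40 µl of 500 nM dye in serum-free medium and imaged after 30 min. Dividing the gametocyte particle count by the plate mean of solvent-only wells gave the viability index.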

[1] = gametocyte stage: Stage I viability index
[2] = gametocyte stage: Stage II viability index
[3] = gametocyte stage: Stage III viability index
[4] = gametocyte stage: Stage IV viability index
[5] = gametocyte stage: Stage V viability index

Oc1ccc(Br)cc1CN1CCN(Cc2ccc(Cl)cc2)CC1
viability index [1]: 0.0201
viability index [2]: 0.0916
viability index [3]: 0.422
viability index [4]: 0.595
viability index [5]: 0.455

Oc1ccc(C(=C(Cl)Cl)c2ccc(O)cc2)cc1
viability index [1]: 0.596
viability index [2]: 0.301
viability index [3]: 0.741
viability index [4]: 0.756
viability index [5]: 0.584

Oc1ccc(Br)cc1CN1CCN(Cc2cccc(F)c2)CC1
viability index [1]: 0.0385
viability index [2]: 0.0899
viability index [3]: 0.0787
viability index [4]: 0.196
viability index [5]: 0.273

CCCc1cc(O)c2c3c(c(=O)oc2c1)CN(C)CC3
viability index [1]: 0.134
viability index [2]: 0.296
viability index [3]: 0.649
viability index [4]: 0.827
viability index [5]: 0.637

CCOc1c(Cl)cc(CNC(C)C(O)c2ccccc2)cc1OC (stereo not given)
viability index [1]: 0.0917
viability index [2]: 0.317
viability index [3]: 0.584
viability index [4]: 0.754
viability index [5]: 1.14

CCCCCCc1cc(O)c2c3c(c(=O)oc2c1)CCC(C)C3 (stereo not given)
viability index [1]: 0.291
viability index [2]: 0.329
viability index [3]: 0.578
viability index [4]: 0.608
viability index [5]: 0.74

C=CC12CCN(CC1)C(C(O)c1ccnc3ccc(OC)cc13)C2 (stereo not given)
viability index [1]: 1.08
viability index [2]: 1.08
viability index [3]: 1.13
viability index [4]: 0.976
viability index [5]: 1.1

COc1ccc(CN2CCN(Cc3ccccc3)CC2)c(O)c1
viability index [1]: 0.0656
viability index [2]: 0.0974
viability index [3]: 0.362
viability index [4]: 0.57
viability index [5]: 0.494

CN(N=O)C1=C(NC2CCCCC2)C(=O)c2ccccc2C1=O
viability index [1]: 0.00787
viability index [2]: 0.0183
viability index [3]: 0.309
viability index [4]: 0.456
viability index [5]: 0.234

COc1cc(CNCCc2ccc(Cl)cc2)cc(OC)c1O
viability index [1]: 0.049
viability index [2]: 0.44
viability index [3]: 0.801
viability index [4]: 1.01
viability index [5]: 0.896

CCOc1cc(CNC(C)C(O)c2ccccc2)cc(Cl)c1OCC (stereo not given)
viability index [1]: 0.137
viability index [2]: 0.337
viability index [3]: 0.634
viability index [4]: 0.729
viability index [5]: 0.791

O=C(CCc1ccco1)NC1CCN(CC2(c3ccc(Cl)cc3)CCC2)CC1
viability index [1]: 0.103
viability index [2]: 0.412
viability index [3]: 0.854
viability index [4]: 0.903
viability index [5]: 1.05
